The results in this text go back to PubChem BioAssay (NCI).

Among the test systems are SK-MEL-2 melanoma; SN12C renal; UO-31 renal; TK-10 renal; ACHN renal; CAKI-1 renal; A498 renal; MOLT-4 leukemia; CCRF-CEM leukemia.
Holding throughout (assay): NCI-60 one-dose screen, 48 h (100 = growth as untreated, 0 = no growth, -100 = all killed)
Common to all, as to conditions: 10 µM unless noted

This is part of a sample that, as a whole, favours compounds with a hit. Of some 83,000 tested, about 20% had one in any assay.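 96-well plates, one dose, 48 hours. Percent growth reported; active if below 10.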 Values without a mark were called inactive. The source made the active and inactive calls.

For the compound `COc1ccc(/C=C2\N=C(c3ccccc3)N(c3cc(OC)c(OC)cc3C(=O)N3N=C(C)CC3=O)C2=O)cc1`, the growth with SK-MEL-2 melanoma was 91.1%; in the experiment with SN12C renal, 93.7%; in the experiment on UO-31 renal it was 68.9%; in the experiment with TK-10 renal, 113%; in the experiment with ACHN renal, 93.2%; in the experiment with CAKI-1 renal it was 92.3%. Also, the growth is 50.8% in the experiment on A498 renal and 57.9% in the experiment with MOLT-4 leukemia.

As for `[B-][N+](CC)(CC)c1ccccc1`, the growth with SK-MEL-2 melanoma is 113%; in the experiment with SN12C renal it was 108%; in the experiment with UO-31 renal, 83.8%; in the experiment with TK-10 renal it was 110%; in the experiment on ACHN renal, 95.1%; in the experiment on A498 renal, 108%. Also, the growth with CCRF-CEM leukemia was -12.5% (active); with MOLT-4 leukemia it was 95.2%.

With `Nc1nc2c(c(=O)[nH]1)C(c1ccc3c(c1)OCO3)C=C(C(=O)O)N2` (centres undefined), the growth in the experiment on SK-MEL-2 melanoma is 116%; in the experiment with SN12C renal it was 113%; with UO-31 renal, 102%; in the experiment on TK-10 renal, 117%; in the experiment with ACHN renal it was 111%; in the experiment with CAKI-1 renal, 97.1%. The growth with A498 renal is 94.7%; in the experiment on CCRF-CEM leukemia it was 126%; in the experiment with MOLT-4 leukemia, 106%.

As for `CC(C)=CCC/C(C)=C/CC/C(C)=C/CSC[C@H](NC(=O)CCCCCN1CCN(C)CC1)C(=O)NC1CCCCCC1`, the growth was 88.2% in the experiment with SK-MEL-2 melanoma; 87.4% with SN12C renal; 56% in the experiment on UO-31 renal; 94.2% with TK-10 renal; 66% with ACHN renal; 77.3% in the experiment on A498 renal. The growth with CCRF-CEM leukemia was 19.9%; with MOLT-4 leukemia, 38.4%.

For `c1ccc2[nH]c(-c3cc(-c4ccc5c(c4)OCO5)n[nH]3)nc2c1`, the growth with SK-MEL-2 melanoma was 41%; with SN12C renal, 62.9%; with UO-31 renal, 66.7%; in the experiment on TK-10 renal, 86%; in the experiment on ACHN renal it was 45.6%; in the experiment on A498 renal, 71.8%.
